Activation data for 59 molecules are collected here from PubChem BioAssay AID878 (University of Pittsburgh Molecular Library Screening Center, 2007).

Out of some 200,000 compounds screened, about 65 (0.03%) were called active.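 The calls were made as follows: active = activation of at least 50% relative to the plate's high and low controls in the primary single-dose screen; inactive = activation below 50%.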 Shown is part of a subset that was picked to be rich in actives.

The experiment is described as follows: compounds producing H2O2 with reducing agent – biochemical, NIH compound library profiling, artefact control for MLSCN library redox annotation, primary screen (AID 878).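 Also: compound incubated with DTT at 0.8 mM final as the reducing agent.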 The following applies: DTT-dependent redox cycling H2O2, phenol red/HRP absorbance; at 10 µM; hits give high values; 100% = 100 µM peroxide control, 0% = buffer.
Consider `CCOC(=O)C1=C(c2ccc(OC)cc2)C(=O)c2ccccc2C1=O`, for which the activation was 0.28% (inactive).
For `CCOC(=O)Cc1ncccc1C(=O)Nc1ccc(OC)cc1` the value was -0.93% (inactive).
As to `CCOCCCNC(=O)C(NC(=O)c1ccc(=O)[nH]c1)c1ccc(Cl)cc1` (centres undefined), the activation was -3.26% (inactive).
For `CCN1C(=O)/C(=c2\s/c(=C3\Sc4ccccc4N3C)c(=O)n2C)N(C)C1=S` the value was -0.11% (inactive); for `CCC(=O)/C(=C(/O)c1ccccc1)c1nc2ccccc2[nH]1`, -0.31% (inactive).
As for `Cc1ccc(S(=O)(=O)C2C(=O)NC3(C)CC2c2ccccc2O3)cc1` (centres undefined), the activation was 0.78% (inactive).
Next, `O=C(CSc1nc2ccccc2[nH]1)Nc1nc(-c2ccccc2)c(-c2ccccc2)o1`: 0.41% (inactive); `Cc1cc(NC(=O)CSCc2ccccc2C)no1`: -0.39% (inactive).
For `Cc1ccc(-c2cc(=O)c3ccc(Cl)cc3[nH]2)cc1` the value was -1.26% (inactive); for `Oc1cccc2ccc(/C=C/c3ccc(Br)s3)nc12`, -0.18% (inactive).
For the molecule `Cc1cccc(OC(=O)c2sc3ncn(C)c(=O)c3c2C)c1`, the activation was 0.69% (inactive).
Next, `O=C1c2cccc3c([N+](=O)[O-])ccc(c23)C(=O)N1CC1CCCO1` (centres undefined): -0.67% (inactive).
For `C=CCNC(=S)NNC(=O)COc1c(Cl)cc(Cl)cc1Cl`, the activation is 0.34% (inactive).
As to `COc1ccc2nc(Nc3nc(-c4ccncc4)cs3)sc2c1`, the activation is -0.22% (inactive).
For `Cc1c(NC(=S)NCc2ccc(F)cc2)cccc1[N+](=O)[O-]` the value was 0.02% (inactive); for `COC(=O)c1ccccc1NS(=O)(=O)c1ccc2[nH]c(=O)[nH]c2c1`, 0.27% (inactive).
Next, `CC(=O)C1(C)N(O)C(C)(C)C(c2cccs2)=[N+]1[O-]` (centres undefined): 0.23% (inactive); `CCOC(=O)c1c(C)[nH]c2c1-c1ccccc1C(=O)C2=O`: 89.8% (active).
Next, `O=C(CSc1ncn[nH]1)NCc1ccc2c(c1)OCO2`: -2.24% (inactive); `COC(=O)c1c(C)[nH]c(C(=O)/C=C/c2ccc(Cl)cc2)c1C`: 0.44% (inactive); `CCC(O)C1CCN(Cc2cn(-c3ccc(OC)cc3)nc2-c2cccc(F)c2)CC1` (centres undefined): -1.12% (inactive).
On to `CCN(CC)c1ccc([N+](=O)[O-])cc1C(=O)O`, for which the activation is 0.13% (inactive).
As for `Cc1ccc(C(C)(C)C)c(OCCCCN2CCCC2)c1`, the activation was 0.04% (inactive).
For `CCc1c(O)cc2n(c1=O)-c1ccccc1C2(C)C` the value was 0.55% (inactive).
In the case of `Cc1ccc(C)c(NC(=S)NNC(=S)Nc2ccc(C(C)C)cc2)c1`, the activation was -1.35% (inactive).
For `COc1ccc(/C=C/C(=O)c2ccc(NS(=O)(=O)c3ccc(C)cc3)cc2)cc1O` the value was 0.57% (inactive); for `CCN(CC)CCCNC(=O)Cn1cnc2sc(C)c(S(=O)(=O)N3CCN(c4ncccn4)CC3)c2c1=O`, -0.75% (inactive).
For `Cc1ccc(OCC(=O)OC(C)CN(C)Cc2ccccc2)cc1` (centres undefined) the value was -0.15% (inactive).
Turning to `CCOC(=O)C1CCN(S(=O)(=O)c2cc(F)ccc2OC)CC1`, the activation is -0.4% (inactive).
Next, `O=C(Oc1cccc(N2C(=O)C3C4c5ccccc5C(c5ccccc54)C3C2=O)c1)c1ccco1` (centres undefined): 0.92% (inactive); `COc1ccc([N+](=O)[O-])cc1NC(=O)c1ccc(N(Cc2ccccc2C)S(C)(=O)=O)cc1`: 2.05% (inactive).
Turning to `COC(=O)c1ccccc1NC(=O)C1CC(=O)N(c2ccc(OC)cc2)C1` (centres undefined), the activation is -0.76% (inactive).
With `O=C(NC(=S)Nc1ccc(NC(=O)c2cccs2)cc1)c1ccc([N+](=O)[O-])cc1`, the activation is 0.63% (inactive).
For `COc1ccc(N2CCN(C(=O)COc3ccc4c(C)cc(=O)oc4c3)CC2)cc1` the value was -0.38% (inactive); for `Cc1nn(CC(=O)NCc2ccccn2)c(C)c1[N+](=O)[O-]`, 0.55% (inactive); for `COc1cc(CN2CCN(Cc3ccc(C)cc3)CC2)c([N+](=O)[O-])cc1OC`, -0.34% (inactive).
On to `O=C(Nc1cccc(S(=O)(=O)N2CCCCC2)c1)c1ccc2c(c1)OCO2`, for which the activation was -0.11% (inactive).
As for `CCC1=NN(C(=O)Cc2ccc([N+](=O)[O-])cc2)C(O)(c2ccc(Br)cc2)C1` (centres undefined), the activation is 0.2% (inactive).
Next, `CN(/C(=N/S(=O)(=O)c1cccs1)c1ccccc1)c1ccc(O)cc1`: -0.71% (inactive); `COc1cc(NC(=S)NCc2ccco2)c(OC)cc1Cl`: -0.01% (inactive).
With `COc1ccc(Cl)cc1-n1c(C)cc(C(=O)OCC(=O)N2CC(=O)Nc3ccccc32)c1C`, the activation was 0.04% (inactive).
For `CCCC1(C(=O)OCC)NC(c2ccc(N(C)C)cc2)C2C(=O)N(c3ccc4c(c3)OCCO4)C(=O)C21` (centres undefined) the value was 0.78% (inactive); for `Cc1ccc(CNC(=O)COc2ccc3c(c2)CCC3)cc1`, -0.27% (inactive); for `COc1ccc(/C=C(\C#N)C(=O)ONC2=NCCCCC2)cc1`, -1.95% (inactive).
Next, `O=c1c2ccccc2c(-c2ccccc2)nn1-c1ccccn1`: -0.18% (inactive); `CC(=O)N1Cc2ccccc2CC1C(=O)O` (centres undefined): 0.61% (inactive).
Next, `O=C(CNC(=O)c1cc(=O)[nH]c2ccccc12)Nc1ccc(F)c(F)c1`: 0.25% (inactive); `C=CCn1nc(-c2ccccc2)c2c(C)onc2c1=O`: -0.48% (inactive).
As to `COc1ccc(CCNC(=O)/C(C#N)=C2\N=C(NC(=O)c3cccs3)c3ccccc32)cc1`, the activation is 0.35% (inactive).
As for `O=C(Cc1ccccc1)NNC(=O)C1CCN(c2ncccn2)CC1`, the activation is -0.49% (inactive).
Next, `COc1ccc(CCNC(=O)C(=O)NCc2ccccc2C)cc1OC`: -0.24% (inactive).
Next, `CC(CC(=O)O)CC(=O)NNC(=O)c1cccc(Br)c1` (centres undefined): 0.78% (inactive); `Cc1ccc(-n2c(SCC(=O)N/N=C/C=C/c3ccccc3[N+](=O)[O-])nc3ccccc3c2=O)cc1`: 0.36% (inactive).
For `O=C(NNC(=O)C1CCN(c2ncccn2)CC1)c1ccccc1` the value was 3.9% (inactive); for `N#Cc1c(NC(=O)c2ccc(N3CCOCC3)c([N+](=O)[O-])c2)sc2c1CCCC2`, 0.09% (inactive); for `COc1ccc(OC)c(NC(=O)CN(Cc2ccc(Cl)cc2)S(C)(=O)=O)c1`, -0.61% (inactive).
On to `COCCCn1c(SCC(=O)Nc2ccccc2)nnc1-c1ccncc1`, for which the activation was 0.72% (inactive).
As to `C=CCN(Cc1nc(-c2cc(OC)c3c(c2)OCO3)oc1C)C1CCS(=O)(=O)C1` (centres undefined), the activation was -0.18% (inactive).
Turning to `Cc1ccc(C)c(OCC(=O)N2CCN(C(=O)c3ccco3)CC2)c1`, the activation was -0.33% (inactive).
